HT1080 IDH1KD tx = kills HT-1080 cells with IDH1 knockdown | HT-1080 IDH1 knockdown viability, ATP luminescence, 48 h | Potency, µM (doses to about 46.1 µM), for the others: top-dose activity, negative = toxicity, hits mostly cytotoxic | 360,000 compounds, 2% hits;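 also: potency is read from the fitted curve at half-maximal effect; 0% = DMSO wells and -100% = cell-free medium wells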
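Cytotoxicity counter-line: IDH1KD HT-1080, 48 h, CellTiter-Glo. Curves classed by r2, magnitude and activity.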
HT1080-NT tox = kills 2HG-producing HT-1080-NT fibrosarcoma cells; HT-1080-NT fibrosarcoma viability, CellTiter-Glo ATP luminescence, 48 h; Potency, µM (titrated, usually from 46.1 µM), inactives show at the highest dose activity, negative = less viability, most hits filed as cytotoxic; 360,000 compounds, 1.6% hits;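 also: NT is the 2HG producing partner of a matched IDH1 knockdown line; potency is read from the fitted curve at half-maximal effect; 0% = DMSO-treated cells and -100% = media-only wells without cells; nearly all actives have a fitted effect of over 55% in size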
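Compounds were tested in concentration-response format on HT-1080-NT cells for 48 hours at 37 degrees C. Cell viability came from CellTiter-Glo luminescence; curves were classified by r2, response magnitude and activity.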
TDP1 cell noCPT = qHTS for Inhibitors of human tyrosyl-DNA phosphodiesterase 1 (TDP1): qHTS in cells in absence of CPT. DT40 Tdp1-/- hTDP1 cells, no CPT, ATP luminescence, 48 h. Potency, µM (top dose mostly 46.2 µM), without a hit: top-dose activity change, negative = growth inhibition, hits mostly inhibitors. 420,000 compounds, 15% hits. AID 686978, 2013; also: potency is read from the fitted curve at half-maximal effect; nearly all actives have a fitted effect of over 55% in size
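Chicken DT40 Tdp1-/- cells complemented with human TDP1, screened without camptothecin (DMSO vehicle only), 400 cells/well. Compounds pin-transferred, cells incubated at 37 °C for at least 48 hr. Growth read as ATP-dependent luminescence (CellTiter-Glo, 30 min at RT).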
IL1B secr inh = inhibitors of inflammasome signaling (IL-1 beta secretion). THP-1 LPS/ATP IL-1B secretion, AlphaLISA, 16 h; stronger effect = lower value. AID 743279. activity change, % at 57.5 µM. 360,000 compounds, 4.7% hits; in the data active = activity change below about -50%; inconclusive = mostly about -30% to -49%
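Secreted IL-1B measured by AlphaLISA bead assay after 16 h compound exposure of THP-1 cells; compounds (final up to 57.5 uM) added 1 h before LPS (250 ng/mL) and ATP (1.25 mM) stimulation; lower signal means less secretion.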
DT40 TDP1 CPT = DT40-hTDP1 cell growth loss with CPT; chicken DT40 Tdp1-/-;hTDP1 cells + 20 nM CPT, ATP luminescence, 48 h; Potency, µM (highest dose often 46.2 µM), inactives show top-dose activity change, negative = growth inhibition, usual class: inhibitors; 420,000 compounds, 12% hits; also: potency is read from the fitted curve at half-maximal effect; nearly all actives have a fitted effect of over 55% in size
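Cell growth measured by CellTiter-Glo luminescence after a minimum 48 h, 37 C compound exposure with 20 nM CPT in Tdp1-knockout DT40 cells stably expressing hTDP1, seeded 400/well; qHTS titration format.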
Active calls of the source: *; ? = inconclusive; · = not tested or not shown; ! = a repeat was not active; [ ] = another dose, or the depositor's remark. Shown are actives, neighbours in structure and some others; about 19% of the full set was active somewhere. Unless noted, calls follow the shape of the dose curve; as a rule, active = well fitted curve in the direction sought with a large enough effect; inconclusive = small, poorly fitted or top-dose-only effect, or another doubt; inactive = no such curve, though single readings can be large; an effect the other way counts as inactive or inconclusive. Unless noted, % is scaled to controls: 0 for no effect and ±100 for the full control effect.

SMILES | HT1080 IDH1KD tx | HT1080-NT tox | TDP1 cell noCPT | IL1B secr inh | DT40 TDP1 CPT
O=C(NCCC1=CCCCC1)c1ccc(F)c(S(=O)(=O)N2CCOCC2)c1 | 1.1% | 16.2% | ? | 29.4 | -23.5%
c1ccc2c(CCc3ccncc3)cccc2c1 | -3.4% | -4.5% | -16.3% | -88.1* | -16.0%
Cn1cnnc1SCC(=O)Nc1cc(S(=O)(=O)N2CCCCC2)ccc1Cl | -0.9% | -0.1% | 11.0% | 16.8 | 9.2%
COCCNc1nc(NCCN2CCNC2=O)c2sccc2n1 | 22.6% | 9.6% | -4.7% | -71.1* | -21.3%
Cc1ccc(NC(=O)C2CCC2)cc1S(=O)(=O)N1CCCCCC1 | -4.5% | -2.4% | 25.9µM* | -7.6 | ?
COc1ccccc1NC(=O)COC(=O)CN1C(=O)C(=O)c2ccccc21 | -0.2% | 32.8% | ? | -9.9 | 8.2µM*
C/C(=N\NC(=O)COc1ccc(C(C)(C)C)cc1)c1ccc2c(c1)OCCO2 | 19.2% | 5.5% | 25.9µM* | 11.5 | 16.4µM*
CC1=N/C(=C\c2ccccc2Cl)C(=O)O1 | 1.0% | 0.7% | -2.6% | -11.0 | -3.5%
CCc1cccc(NC(=O)CSC2=NS(=O)(=O)c3ccccc32)c1 | 0.9% | -8.9% | 4.11µM* | ? | 2.59µM*
C/C(=N\NC1=NCCN1)c1ccc(N)c([N+](=O)[O-])c1 | -12.0% | 3.7% | ? | -16.1 | -26.8%
O=C(CN1CCCC1)Nc1ccccc1Cl | 2.3% | -1.5% | 0.5% | -1.1 | -3.4%
O=c1[nH]c(=S)[nH]c2c1[C@H](C1CC1)O[C@H](CCc1ccccc1)C2 | -8.0% | -10.3% | 13µM* | 1.1 | ?
Cc1ccnc(NC(=O)c2ccccc2NC(=O)C(C)(C)C)c1 | ? | ? | 16.4µM* | 49.4 | 18.4µM*
O=C(CS(=O)(=O)c1ccc(Cl)cc1)Nc1nc2ccc(Br)cc2s1 | · | · | 23.1µM* | · | ?
CCN(CC)S(=O)(=O)c1cccc(C(=O)N/N=C/c2ccc(N3CCOCC3)cc2)c1 | -6.5% | -8.7% | ? | 28.2 | -18.7%
O=C(Nc1ccc2c(c1)OCCO2)C1C(c2ccccc2)=Nc2ccccc2N1C(=O)c1cccnc1 (stereo unspecified) | -14.1% | -17.8% | ? | -21.0 | ?
C[C@H]1CN([C@@H](C)CO)C(=O)CCCn2nncc2CO[C@H]1CN(C)C(=O)c1ccc2ccn(C)c2c1 | 7.6% | -3.5% | -22.5% | -0.8 | -7.2%
Cc1ccc(Cl)cc1NC(=O)c1cc(-c2ccc3c(c2)OCCO3)on1 | · | · | ? | · | 14.6µM*
O=C(/C=C/c1ccc(S(=O)(=O)N2CCOCC2)cc1)Nc1cc(F)ccc1F | -4.1% | ? | 20.6µM* | -54.5* | ?
COC(=O)c1[nH]c2ccc(Br)cc2c1NC(=O)C(C)N1CCN(C2CCCCC2)CC1 (stereo unspecified) | 20.6µM* | ? | 16.4µM* | -81.8* | 5.17µM*
CC(NC(=O)C1CCC(C(=O)NC(C)c2ccccc2)CC1)c1ccccc1 (stereo unspecified) | 11.9% | 13.8% | 6.9% | 45.6 | 4.7%
CCCCCn1c(NCc2ccccc2OC)nc2ccccc21 | · | · | 20.6µM* | · | ?
Cc1ccc(Cn2c(SCC(=O)N(C)C3CCS(=O)(=O)C3)nc3ccccc3c2=O)cc1 (stereo unspecified) | -0.3% | -11.8% | ? | -54.8* | -21.1%
COc1ccc(Cl)cc1N(CC(=O)NCc1ccccn1)S(=O)(=O)c1ccc(C)cc1 | -0.7% | -11.0% | ? | -6.2 | ?
CCc1ccc(C(=O)Nn2cnc3ccccc3c2=O)cc1 | 21.2% | 18.3% | -20.7% | -14.8 | 4.9%
